Screens deposited in PubChem BioAssay by National Center for Advancing Translational Sciences (NCATS).
Hits are enriched below; roughly 17% of the tested compounds scored in any of these assays.
HT1080NT lethal: qHTS for induction of synthetic lethality in tumor cells producing 2HG: qHTS for the HT-1080-NT fibrosarcoma cell line; Potency, µM (highest dose often 46.1 µM), without a hit: top-dose activity, negative = less viability, most hits filed as cytotoxic; HT-1080-NT fibrosarcoma viability, CellTiter-Glo ATP luminescence, 48 h; 360,000 tested, 1.6% active;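 also: NT is the 2HG producing partner of a matched IDH1 knockdown line; 0% = DMSO-treated cells and -100% = media-only wells without cells; nearly all actives have a fitted effect of over 55% in size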
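750 cells/well, RPMI + 5% FBS; 2 h settle, compound pin-transfer, 48 h at 37 degrees C. CellTiter-Glo 10 min RT, luminescence. Normalized to DMSO and media-only wells.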
TGFb SMAD3 inh: qHTS for Inhibitors of TGF-b. Potency, µM (series often up to 46.1 µM), for the others: at the top dose activity, negative = inhibition, usual class: inhibitors. 410,000 tested, 1.2% active. AID 588855, 2011. HepG2 CAGA-GFP TGF-b/SMAD3 reporter, GFP fluorescence, 18 h; TGF-beta stimulated, 500 pg/mL final; also: % is scaled to controls: 0 for no effect and ±100 for the full control effect; nearly all actives have a fitted effect of over 65% in size
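Using HEPG2 CAGA-GFP reporter cells at 1000 cells/well, we pinned test compounds, stimulated with recombinant TGF-beta (500 pg/mL final) and measured total well GFP after 18 h.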
DT40 TDP1 CPT: qHTS for Inhibitors of human tyrosyl-DNA phosphodiesterase 1 (TDP1): qHTS in cells in presence of CPT. Potency, µM (titrated, usually from 46.2 µM), without a hit: top-dose activity change, negative = growth inhibition, most hits filed as inhibitors. chicken DT40 Tdp1-/-;hTDP1 cells + 20 nM CPT, ATP luminescence, 48 h. 420,000 tested, 12% active; also: % is scaled to controls: 0 for no effect and ±100 for the full control effect; nearly all actives have a fitted effect of over 55% in size
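Chicken DT40 Tdp1-/- cells stably complemented with human TDP1 were seeded at 400 cells/well in medium containing 20 nM camptothecin, exposed to pin-transferred compounds, and grown at 37 °C for at least 48 hr. Viability was read as ATP luminescence.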
HepG2 tox: qHTS for Inhibitors of TGF-b: Cytotox Counterscreen; HepG2 CAGA-GFP viability, ATP luminescence, 18 h; Potency, µM (highest dose often 46.1 µM), for inactives: at the highest dose activity change, negative = cytotoxicity, actives largely listed as cytotoxic; 410,000 tested, 0.76% active; AID 588856, 2011
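CellTiter-Glo luminescence gave cytotoxicity after 18 hours at 37 degrees C. The cells were HepG2 CAGA-GFP in 1% FBS DMEM, stimulated with 500 pg/mL TGF-beta after compound addition. %Activity was normalised to no-cell wells (complete cell-killing) and DMSO (no toxicity), and curves were fitted and classified.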
HT1080 IDH1KD tx: qHTS for induction of synthetic lethality in tumor cells producing 2HG: qHTS for the HT-1080-IDH1KD cell line; HT-1080 IDH1 knockdown viability, ATP luminescence, 48 h; Potency, µM (titrated, usually from 46.1 µM), inactives show at the highest dose activity, negative = toxicity, actives largely listed as cytotoxic; 360,000 tested, 2% active;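 also: 0% = DMSO wells and -100% = cell-free medium wells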
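IDH1KD HT-1080 cells, 750/well, RPMI + 5% FBS; compound pinned after 2 h settling; 48 h, 37 °C; CellTiter-Glo luminescence; % activity normalised to DMSO and no-cell wells; curves fitted, classed by r2 and efficacy.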
TDP1 cell noCPT: qHTS for Inhibitors of human tyrosyl-DNA phosphodiesterase 1 (TDP1): qHTS in cells in absence of CPT; DT40 Tdp1-/- hTDP1 cells, no CPT, ATP luminescence, 48 h; Potency, µM (highest dose often 46.2 µM), without a hit: at the highest dose activity change, negative = growth inhibition, hits mostly inhibitors; 420,000 tested, 15% active; AID 686978, 2013; also: % is scaled to controls: 0 for no effect and ±100 for the full control effect; nearly all actives have a fitted effect of over 55% in size
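A cellular qHTS used chicken DT40 cells lacking endogenous Tdp1 but carrying stably transfected human TDP1. Compounds were applied without camptothecin, and cell growth kinetics were judged by ATP-dependent luminescence after ≥48 hr.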
* marks the source's active call; other numbers are inactive results; [ ] = dose if it differs, or a comment. Calls follow the shape of the dose curve; as a rule, active = well fitted curve in the direction sought with a large enough effect; inconclusive = small, poorly fitted or top-dose-only effect, or another doubt; inactive = no such curve, though single readings can be large; an effect the other way counts as inactive or inconclusive. Potency is read from the fitted curve at half-maximal effect.

Results for COc1cc(-c2coc3c(C(=O)NCc4ccncc4)cccc23)ccc1O ?
HT1080NT lethal: -7.6%; TGFb SMAD3 inh: -0.2%; DT40 TDP1 CPT: -98.8%; HepG2 tox: -21.6%; HT1080 IDH1KD tx: -11.6%; TDP1 cell noCPT: -90.6%

How did Cc1ccc(S(=O)(=O)c2nnn3c2nc(NCc2cccs2)c2sccc23)cc1C do in these assays?
TGFb SMAD3 inh: -5.4%; DT40 TDP1 CPT: inconclusive; HepG2 tox: -10.1%; TDP1 cell noCPT: inconclusive

What do the screens show for `COC(=O)c1ccc(-c2cccc3c2OC(CNC(=O)c2ccc4c(c2)OCCO4)C3)nc1` (stereo unspecified)?
DT40 TDP1 CPT: -21.9%; TDP1 cell noCPT: -7.8%

Results for CO[C@@H]1CN(C)C(=O)c2cc(NC(=O)Nc3ccc4c(c3)OCO4)ccc2OC[C@@H](C)N(C)C[C@H]1C ?
HT1080NT lethal: 1.1%; DT40 TDP1 CPT: 12.1%; HT1080 IDH1KD tx: 0.8%; TDP1 cell noCPT: 3.0%

What do the screens show for `CCn1c(CN2CCOCC2)nnc1SCC(=O)Nc1cccc(C)c1`?
HT1080NT lethal: -9.1%; TGFb SMAD3 inh: 24.1%; DT40 TDP1 CPT: 0.7%; HepG2 tox: 3.4%; HT1080 IDH1KD tx: -11.3%; TDP1 cell noCPT: -1.2%

Results for Clc1ccc(COc2cccc(CNCc3ccncc3)c2)cc1 ?
HT1080NT lethal: -13.7%; TGFb SMAD3 inh: -13.0%; DT40 TDP1 CPT: inconclusive; HepG2 tox: -29.0%; HT1080 IDH1KD tx: -26.8%; TDP1 cell noCPT: 18.4µM*

What do the screens show for `CCC(c1nnnn1-c1c(C)cccc1C)N1CCN(CCN2CCOCC2)CC1` (stereo unspecified)?
HT1080NT lethal: 9.8%; DT40 TDP1 CPT: -7.5%; HT1080 IDH1KD tx: 0.7%; TDP1 cell noCPT: -15.6%

Results for O=C1C2C3c4ccccc4C(c4ccccc43)C2c2nc3ccccc3n21 (stereo unspecified) ?
HT1080NT lethal: -17.6%; TGFb SMAD3 inh: -6.2%; DT40 TDP1 CPT: 4.11µM*; HepG2 tox: -24.1%; HT1080 IDH1KD tx: -5.0%; TDP1 cell noCPT: 4.11µM*

What do the screens show for `COc1ccc(Cl)cc1NC(=O)C(C)n1nnc2sc3c(c2c1=O)CCCC3` (stereo unspecified)?
TGFb SMAD3 inh: -1.7%; DT40 TDP1 CPT: 20.6µM*; HepG2 tox: -6.9%; TDP1 cell noCPT: 13µM*

Results for CCOC(=O)c1ccc(-c2ccc(/C=C(\C#N)C(=O)Nc3c(C)cccc3Cl)o2)cc1 ?
TGFb SMAD3 inh: -1.3%; DT40 TDP1 CPT: -25.1%; HepG2 tox: -0.8%; TDP1 cell noCPT: -20.6%

Results for COc1ccc(N2CCN(C(=O)COC(=O)c3cccc(S(=O)(=O)Nc4cccc(C)c4)c3)CC2)cc1 ?
HT1080NT lethal: -2.5%; TGFb SMAD3 inh: inconclusive; DT40 TDP1 CPT: 16.4µM*; HepG2 tox: -20.4%; HT1080 IDH1KD tx: -4.4%; TDP1 cell noCPT: inconclusive

What do the screens show for `CCOC(=O)c1ccc(Nc2nc(C)cc(C)c2C#N)cc1`?
HT1080NT lethal: inconclusive; TGFb SMAD3 inh: -9.8%; DT40 TDP1 CPT: -5.9%; HepG2 tox: 1.3%; HT1080 IDH1KD tx: -3.5%; TDP1 cell noCPT: -22.4%

What do the screens show for `CCN1CCN(c2cc(C)c3cc(NC(=O)c4cc(OC)cc(OC)c4)ccc3n2)CC1`?
HT1080NT lethal: inconclusive; TGFb SMAD3 inh: inconclusive; DT40 TDP1 CPT: inconclusive; HepG2 tox: -45.0%; HT1080 IDH1KD tx: inconclusive; TDP1 cell noCPT: 16.4µM*

What do the screens show for `O=C(C1CCN(c2ncnc3c2nc2n3CCCCC2)CC1)N1CCN(c2ccccc2F)CC1`?
HT1080NT lethal: inconclusive; TGFb SMAD3 inh: inconclusive; DT40 TDP1 CPT: inconclusive; HepG2 tox: -21.8%; HT1080 IDH1KD tx: -24.4%; TDP1 cell noCPT: 20.6µM*

Results for O=C(c1ccco1)N1CCC2(CC1)CCN(C(c1ccccc1)c1ccccc1)CC2 ?
DT40 TDP1 CPT: inconclusive; TDP1 cell noCPT: 20.6µM*

What do the screens show for `COCCN(CC1CCCN(C2Cc3ccccc3C2)C1)C(=O)c1cccc(C)c1` (stereo unspecified)?
HT1080NT lethal: -0.3%; TGFb SMAD3 inh: -4.0%; DT40 TDP1 CPT: inconclusive; HepG2 tox: -1.7%; HT1080 IDH1KD tx: -4.1%; TDP1 cell noCPT: inconclusive

What do the screens show for `Cc1ccc(S(=O)(=O)c2nnn3c2nc(N(C)Cc2ccccc2)c2cc(Cl)ccc23)cc1C`?
TGFb SMAD3 inh: -1.4%; DT40 TDP1 CPT: 13µM*; HepG2 tox: 0.9%; TDP1 cell noCPT: 11.6µM*

Results for COc1ccc(O)c(/C=N/NC(=O)c2c(C)nnn2-c2nonc2N)c1 ?
HT1080NT lethal: inconclusive; TGFb SMAD3 inh: -0.8%; DT40 TDP1 CPT: 18.4µM*; HepG2 tox: -22.9%; HT1080 IDH1KD tx: inconclusive; TDP1 cell noCPT: 8.2µM*

What do the screens show for `CN(Cc1ccccc1)C(=O)c1ccc(NC(=O)Cc2cccc(NC(=O)C3CCN(C(=O)C4CCCC4)CC3)c2)cc1`?
HT1080NT lethal: -2.7%; TGFb SMAD3 inh: inconclusive; DT40 TDP1 CPT: inconclusive; HepG2 tox: 11.3%; HT1080 IDH1KD tx: -14.8%; TDP1 cell noCPT: inconclusive

What do the screens show for `COC(=O)C1=C(C)N(Cc2ccccc2)C(=NCCCCO)N[C@H]1c1cccc(C(F)(F)F)c1`?
HT1080NT lethal: -17.5%; TGFb SMAD3 inh: inconclusive; DT40 TDP1 CPT: 23.1µM*; HepG2 tox: -57.0%; HT1080 IDH1KD tx: -1.0%; TDP1 cell noCPT: inconclusive
